# Source: PubChem BioAssay (Tox21)
# “And” between values parts separate entries of the source, which are not always exact repeats. Equal values may be shown once. A structure can be active in one record and inactive in another. The source made the active and inactive calls. A call without a number means that no potency is given here. Unless noted, calls follow the shape of the dose curve; as a rule, active = well fitted curve in the direction sought with a large enough effect in the repeat runs; inconclusive = weak or mixed curves; inactive = no such curve, though single readings can be large; an effect the other way counts as inactive or inconclusive.
# Legend:
# [1] = qHTS assay to identify small molecule antagonists of the glucocorticoid receptor (GR) signaling pathway - cell viability counter screen (AID 720693); also: nearly all actives have a fitted effect of over 55% in size; also: potency is read from the fitted curve at half-maximal effect
# [2] = qHTS assay for identifying genotoxic compounds that show differential cytotoxicity against isogenic chicken DT40 cell lines with known DNA damage response pathways - wild type cell line (AID 743012); also: nearly all actives have a fitted effect of over 60% in size; also: potency is read from the fitted curve at half-maximal effect
# Procedure, shortened: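 Cytotoxicity in repair-proficient parental chicken DT40 cells serves as the comparator for Rad54/Ku70- and Rev3-deficient lines. Cells were exposed to compounds for 40 h at 37 C/5% CO2, and ATP-based luminescence (CellTiter-Glo) measured viability.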
# [3] = qHTS assay for identifying genotoxic compounds that show differential cytotoxicity against isogenic chicken DT40 cell lines with known DNA damage response pathways - Rev3 mutant cell line (AID 743014); also: nearly all actives have a fitted effect of over 55% in size; also: potency is read from the fitted curve at half-maximal effect
# [4] = qHTS assay for identifying genotoxic compounds that show differential cytotoxicity against isogenic chicken DT40 cell lines with known DNA damage response pathways - Rad54/Ku70 mutant cell line (AID 743015); also: nearly all actives have a fitted effect of over 60% in size; also: potency is read from the fitted curve at half-maximal effect
# [5] = qHTS assay to identify small molecule antagonists of the androgen receptor (AR) signaling pathway - cell viability counter screen (AID 743033; also: nearly all actives have a fitted effect of over 45% in size; also: potency is read from the fitted curve at half-maximal effect)
# [6] = biological target: Androgen receptor (Homo sapiens) (UniProt P10275); assay: qHTS assay to identify small molecule antagonists of the androgen receptor (AR) signaling pathway (AID 743035; active = well fitted inhibition curve with a large enough effect in the signal ratio in the repeat runs, not every such curve was filed as active; inconclusive = weak or mixed curves, or effect the other way; inactive = no such curve, though single readings can be large or run the other way; the % refers to the signal ratio; also: potency is read from the fitted curve at half-maximal effect)
# Procedure, shortened: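 Steps: seed AR-UAS-bla GripTite HEK293 cells, incubate 4 h at 37C; pin in test compound, then add agonist R1881; incubate 16 h at 37C; add LiveBLAzer B/G FRET substrate, 2 h at room temperature; read fluorescence.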
# [7] = biological target: Androgen receptor (Homo sapiens) (UniProt P10275); assay: qHTS assay to identify small molecule agonists of the androgen receptor (AR) signaling pathway (AID 743036; active = well fitted activation curve with a large enough effect in the signal ratio in the repeat runs, with a control signal flat, not every such curve was filed as active; inconclusive = weak or mixed curves, or effect the other way; inactive = no such curve, though single readings can be large or run the other way; the % refers to the signal ratio)
# Procedure, shortened: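 Activation was read as beta-lactamase FRET signal from LiveBLAzer B/G substrate, added for 2 h at room temperature. Before that, GeneBLAzer AR-UAS-bla GripTite (HEK293) cells had 16 h compound exposure at 37C.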
# [8] = biological target: Androgen receptor (Homo sapiens) (UniProt P10275); assay: qHTS assay to identify small molecule agonists of the androgen receptor (AR) signaling pathway using the MDA cell line (AID 743040; also: nearly all actives have a fitted effect of over 20% in size); settings: MDA-kb2 AR-luc cells, MMTV luciferase, 16 h; activity change: at 70.3 µM (top of the series), stronger effect = higher value
# Procedure, shortened: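 Stable MMTV-luciferase reporter in MDA-kb2 cells; note the promoter carries GR as well as AR response elements. 16 h compound treatment, 37C, 0% CO2; ONE-Glo luminescence endpoint.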
# [9] = qHTS assay to identify small molecule antagonists of the androgen receptor (AR) signaling pathway using the MDA cell line - cell viability counter screen (AID 743041; also: nearly all actives have a fitted effect of over 45% in size; also: potency is read from the fitted curve at half-maximal effect)
# Procedure, shortened: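 Using the breast carcinoma line MDA-kb2 AR-luc, test chemicals were co-incubated with R1881 for 16 h; CellTiter-Fluor reagent, added at 15.5 h, provided a fluorescence measure of live cells.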
# [10] = qHTS assay to identify small molecule antagonists of the thyroid receptor (TR) signaling pathway - cell viability counter screen (AID 743064); also: nearly all actives have a fitted effect of over 50% in size; also: potency is read from the fitted curve at half-maximal effect
# Procedure, shortened: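 In-well cytotoxicity read by CellTiter-Fluor (30 min, 37 C) following 23.5 h exposure of GH3 cells bearing a TRE-luciferase sensor. Compounds were added alongside 1 nM (final) T3 to drive TR transactivation.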
# [11] = tested on: thyroid hormone receptor (rat, GH3 cells); assay: qHTS assay to identify small molecule agonists of the thyroid receptor (TR) signaling pathway (AID 743066; calls by dose curve)
# [12] = biological target: Estrogen receptor (Homo sapiens) (UniProt P03372); assay: qHTS assay to identify small molecule antagonists of the estrogen receptor alpha (ER-alpha) signaling pathway (AID 743069; active = well fitted curve in the direction sought with a large enough effect in the signal ratio in the repeat runs, not every such curve was filed as active; inconclusive = weak or mixed curves, or effect the other way; inactive = no such curve, though single readings can be large or run the other way; the % refers to the signal ratio; also: potency is read from the fitted curve at half-maximal effect)
# Procedure, shortened: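 Fluorescence intensity from a beta-lactamase FRET substrate served as the read-out. Cells: HEK293 with stably integrated ER-alpha-UAS-bla reporter. Agonist 17beta-estradiol was co-added with compounds; incubation 18 hr at 37C, substrate 2 hr at room temperature.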
# [13] = qHTS assay to identify small molecule antagonists of the estrogen receptor alpha (ER-alpha) signaling pathway - cell viability counter screen (AID 743074; calls by dose curve; also: nearly all actives have a fitted effect of over 45% in size; also: potency is read from the fitted curve at half-maximal effect)
# [14] = biological target: Estrogen receptor (Homo sapiens) (UniProt P03372); assay: qHTS assay to identify small molecule agonists of the estrogen receptor alpha (ER-alpha) signaling pathway (AID 743075; calls by dose curve; also: potency is read from the fitted curve at half-maximal effect)
# [15] = biological target: Estrogen receptor (Homo sapiens) (UniProt P03372); assay: qHTS assay to identify small molecule agonists of the estrogen receptor alpha (ER-alpha) signaling pathway using the BG1 cell line (AID 743079); also: nearly all actives have a fitted effect of over 20% in size; also: potency is read from the fitted curve at half-maximal effect
# [16] = qHTS assay to identify small molecule antagonists of the estrogen receptor alpha (ER-alpha) signaling pathway using the BG1 cell line (AID 743080; calls by dose curve;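 also: BG1 cells stimulated with 17beta-estradiol alongside compound; nearly all actives have a fitted effect of over 25% in size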; also: potency is read from the fitted curve at half-maximal effect)
# Procedure, shortened: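 Endogenous full-length ER-alpha in BG1-Luc-4E2 cells drives a stably integrated 4×ERE luciferase gene; compounds were tested against 17beta-estradiol over 21.5 h, with luminescence and multiplexed viability fluorescence recorded.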
# [17] = qHTS assay to identify small molecule antagonists of the estrogen receptor alpha (ER-alpha) signaling pathway using the BG1 cell line - cell viability counter screen (AID 743081);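 also: compound given together with 17beta-estradiol as the ER stimulus; nearly all actives have a fitted effect of over 45% in size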; also: potency is read from the fitted curve at half-maximal effect
# [18] = biological target: Aromatase (Homo sapiens) (UniProt P11511); assay: qHTS assay to identify aromatase inhibitors (AID 743083); also: nearly all actives have a fitted effect of over 55% in size; also: potency is read from the fitted curve at half-maximal effect
# [19] = qHTS assay to identify aromatase inhibitors - cell viability counter screen (AID 743084);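 also: cells stimulated with testosterone during compound exposure; nearly all actives have a fitted effect of over 55% in size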; also: potency is read from the fitted curve at half-maximal effect
# [20] = qHTS assay to identify small molecule antagonists of the thyroid receptor (TR) signaling pathway (AID 743065); also: nearly all actives have a fitted effect of over 55% in size; also: potency is read from the fitted curve at half-maximal effect
# Procedure, shortened: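 Antagonism measured as loss of luciferase signal in GH3 cells stably carrying a TRE-luciferase reporter, co-treated with compound and T3 (1 nM final) for 23.5 h at 37 C. Viability was read in the same well by CellTiter-Fluor.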
# Estrogen receptor (Homo sapiens), sequence (P03372 whole entry, looked up): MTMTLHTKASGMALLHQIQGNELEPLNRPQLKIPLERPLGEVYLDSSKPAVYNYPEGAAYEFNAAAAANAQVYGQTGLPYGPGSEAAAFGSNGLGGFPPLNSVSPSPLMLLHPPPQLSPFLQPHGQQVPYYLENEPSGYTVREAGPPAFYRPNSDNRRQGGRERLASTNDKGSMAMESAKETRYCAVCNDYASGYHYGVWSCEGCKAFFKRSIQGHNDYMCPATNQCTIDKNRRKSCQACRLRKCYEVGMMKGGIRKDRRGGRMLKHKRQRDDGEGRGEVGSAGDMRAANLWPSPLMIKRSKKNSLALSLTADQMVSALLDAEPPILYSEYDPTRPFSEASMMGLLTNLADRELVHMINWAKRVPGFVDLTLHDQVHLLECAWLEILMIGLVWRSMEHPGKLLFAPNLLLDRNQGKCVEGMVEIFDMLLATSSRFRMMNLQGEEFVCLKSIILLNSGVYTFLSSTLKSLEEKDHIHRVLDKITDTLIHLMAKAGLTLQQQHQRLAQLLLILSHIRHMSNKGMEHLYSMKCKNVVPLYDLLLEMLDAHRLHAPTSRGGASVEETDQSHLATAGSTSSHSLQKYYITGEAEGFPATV
# Aromatase (Homo sapiens), sequence (P11511 whole entry, looked up): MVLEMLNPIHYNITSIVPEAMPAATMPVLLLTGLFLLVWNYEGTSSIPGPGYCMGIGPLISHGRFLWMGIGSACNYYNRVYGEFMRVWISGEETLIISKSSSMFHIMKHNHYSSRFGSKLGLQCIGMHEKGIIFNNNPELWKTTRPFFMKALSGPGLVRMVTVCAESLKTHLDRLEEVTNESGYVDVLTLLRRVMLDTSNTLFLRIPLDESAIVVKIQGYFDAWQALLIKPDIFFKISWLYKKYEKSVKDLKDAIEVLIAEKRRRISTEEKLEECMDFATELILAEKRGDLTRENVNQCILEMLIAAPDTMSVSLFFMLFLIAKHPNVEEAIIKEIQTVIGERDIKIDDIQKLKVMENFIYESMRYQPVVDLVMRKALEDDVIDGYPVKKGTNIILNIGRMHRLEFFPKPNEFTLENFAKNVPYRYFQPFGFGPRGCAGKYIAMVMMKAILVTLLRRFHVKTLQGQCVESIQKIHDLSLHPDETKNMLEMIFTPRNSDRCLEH
# Androgen receptor (Homo sapiens), sequence (P10275 whole entry, looked up): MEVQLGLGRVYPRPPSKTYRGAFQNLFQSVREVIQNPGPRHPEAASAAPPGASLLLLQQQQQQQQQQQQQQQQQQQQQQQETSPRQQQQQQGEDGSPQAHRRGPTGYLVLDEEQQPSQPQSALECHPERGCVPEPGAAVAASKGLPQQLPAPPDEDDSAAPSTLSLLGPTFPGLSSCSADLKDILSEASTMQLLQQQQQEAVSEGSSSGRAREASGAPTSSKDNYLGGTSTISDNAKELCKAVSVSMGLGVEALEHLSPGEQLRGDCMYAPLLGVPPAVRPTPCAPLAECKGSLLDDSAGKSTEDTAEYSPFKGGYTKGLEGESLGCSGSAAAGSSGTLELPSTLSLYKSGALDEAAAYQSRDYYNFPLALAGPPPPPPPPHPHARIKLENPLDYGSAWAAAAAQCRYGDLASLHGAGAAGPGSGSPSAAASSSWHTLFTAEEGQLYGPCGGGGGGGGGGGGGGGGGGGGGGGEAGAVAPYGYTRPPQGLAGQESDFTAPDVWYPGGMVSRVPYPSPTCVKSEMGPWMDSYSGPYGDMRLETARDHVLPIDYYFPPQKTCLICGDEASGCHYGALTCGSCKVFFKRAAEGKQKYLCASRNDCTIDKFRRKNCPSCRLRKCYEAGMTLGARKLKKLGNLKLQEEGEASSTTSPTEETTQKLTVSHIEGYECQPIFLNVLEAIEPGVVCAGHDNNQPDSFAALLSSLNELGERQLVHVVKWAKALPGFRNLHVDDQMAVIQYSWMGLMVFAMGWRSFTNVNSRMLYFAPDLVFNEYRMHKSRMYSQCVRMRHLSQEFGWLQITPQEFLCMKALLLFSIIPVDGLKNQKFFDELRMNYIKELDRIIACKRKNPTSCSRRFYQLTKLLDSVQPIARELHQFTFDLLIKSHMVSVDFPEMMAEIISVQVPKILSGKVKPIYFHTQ
SMILES,Potency [1],Potency [2],Potency [3],Potency [4],Potency [5],Potency [6],Potency [7],Potency [8],Potency [9],Potency [10],Potency [11],Potency [12],Potency [13],Potency [14],Potency [15],Potency [16],Potency [17],Potency [18],Potency [19],Potency [20]
CCCCCCCCOC(=O)c1ccccc1C(=O)OCCCCCCCC,inactive,inactive,inactive,inactive,inactive,inactive,inactive,inactive,inactive,inactive,inactive,inactive,inactive,inactive,inactive,inactive,inactive,inactive,inactive,–
O=P(O)(O)CCCl,inactive,inactive,inactive,inactive,inactive,–,–,–,inactive,inactive,inactive,inactive,inactive,inactive,inactive,inactive,inactive,inactive,inactive,inactive
CC(C)Oc1cc(-n2nc(C(C)(C)C)oc2=O)c(Cl)cc1Cl,inactive,5.45 µM (active),6.11 µM (active),60.3 µM (active) and 4.86 µM (active),11 µM (active),43 µM (active) and 12.3 µM (active),inactive,inactive,inactive,53.7 µM (active),inactive,61.6 µM [inconclusive] (active),inactive,inactive,–,47.9 µM (active),inactive,60.3 µM (active) and 17.2 µM (active),27.3 µM (active),67.6 µM (active)
CCN(CC)N=O,inactive,inactive,inactive,inactive,inactive,–,–,–,inactive,inactive,inactive,–,inactive,–,–,–,inactive,inactive,inactive,inactive
C=C(C)C(=O)OCC1CO1 (configuration not stated),inactive,inactive,inactive,inactive,inactive,–,–,–,inactive,inactive,inactive,inactive,inactive,inactive,inactive,inactive,inactive,inactive,inactive,inactive
CCCCC(CC)COC(=O)c1ccc(C(=O)OCC(CC)CCCC)c(C(=O)OCC(CC)CCCC)c1 (configuration not stated),inactive,inactive,inactive,inactive,inactive,–,inactive,inactive,inactive,inactive,inactive,–,inactive,–,–,–,inactive,inactive,inactive,inactive
Nc1ccncc1,inactive,inactive,inactive,inactive,inactive,inactive,inactive,inactive,inactive,inactive,inactive,inactive,inactive,inactive,inactive,inactive,inactive,inactive,inactive,inactive
O=P(Oc1ccccc1)(Oc1ccccc1)Oc1ccccc1,inactive,54.2 µM (active) and 48.6 µM (active),60.8 µM (active) and 48.6 µM (active),38.4 µM (active) and 27.3 µM (active),inactive,–,–,–,inactive,inactive,inactive,inactive,inactive,inactive,6.08 µM (active),inactive,inactive,inactive,inactive,inactive
CCOc1cc(C=O)ccc1O,inactive,inactive,inactive,inactive,inactive,–,–,–,inactive,inactive,inactive,–,inactive,–,–,–,inactive,–,–,inactive
C=CCc1ccc(OC)cc1,inactive,inactive,26.5 µM (active),inactive,inactive,–,–,–,inactive,inactive,inactive,–,inactive,–,–,–,inactive,inactive,inactive,inactive
NCc1cccnc1,inactive,inactive,inactive,inactive,inactive,–,–,–,inactive,inactive,inactive,inactive,inactive,inactive,inactive,inactive,inactive,inactive,inactive,inactive
CNC(=O)N(C)c1nnc(C(C)(C)C)s1,inactive,inactive,inactive,inactive,inactive,–,–,–,inactive,inactive,inactive,inactive,inactive,inactive,inactive,inactive,inactive,inactive,inactive,–
CCN(CC)C(=O)SCc1ccc(Cl)cc1,inactive,43.3 µM (active),21.7 µM (active),24.3 µM (active),inactive,–,–,–,inactive,inactive,inactive,inactive,inactive,inactive,inactive,inactive,inactive,inactive,inactive,–
O=C(Nc1ccc(Br)cc1)c1cc(Br)cc(Br)c1O,3.45 µM (active) and 2.19 µM (active),21.7 µM (active),inactive and 19.3 µM (active),inactive and 19.3 µM (active),inactive and 24.5 µM (active) and 9.77 µM (active),–,–,–,inactive,16.8 µM (active) and 5.43 µM (active) and 4.33 µM (active),inactive,–,6.01 µM (active) and 4.35 µM (active) and 2.19 µM (active),inactive,–,15.4 µM (active),inactive,inactive and 13.7 µM (active),inactive,–
CC(C)=CC1C(C(=O)OCc2coc(Cc3ccccc3)c2)C1(C)C (configuration not stated),inactive,inactive and 38.5 µM (active),inactive and 54.4 µM (active),inactive and 43.2 µM (active),inactive,–,–,–,inactive,inactive,inactive,inactive,inactive,inactive,inactive,inactive,inactive,inactive,inactive,–
N#CC(Br)Br,inactive,inactive,inactive,inactive,inactive,–,–,–,inactive,inactive,inactive,inactive,inactive,inactive,inactive,inactive,inactive,inactive,inactive,–
CCC(C)(C)c1ccc(O)cc1,inactive,inactive and 54.5 µM (active),inactive and 61.8 µM (active) and 30.6 µM (active),inactive and 54.5 µM (active),inactive,–,–,–,inactive,inactive,inactive,inactive,inactive,inactive and 15.7 µM [inconclusive] (active) and 55 µM [activator] (active),17.4 µM (active) and 24.3 µM (active),inactive,inactive,inactive,inactive,–
O=[N+]([O-])c1cccc2ccccc12,inactive,inactive,inactive,inactive,inactive,–,–,–,inactive,inactive,inactive,inactive,inactive,inactive,inactive,inactive,inactive,inactive,inactive,–
Brc1ccc(Oc2cc(Br)c(Br)cc2Br)c(Br)c1,inactive,inactive,inactive,inactive,inactive,–,–,–,inactive,48.9 µM (active),inactive,inactive,inactive,inactive,inactive and 61.6 µM (active),inactive,inactive,inactive,inactive,–
Oc1cc(Cl)c(Cl)cc1Cl,inactive,inactive,inactive and 68.6 µM (active),inactive and 61.1 µM (active),inactive,–,–,–,inactive,inactive,inactive,–,inactive,–,–,–,inactive,inactive,inactive,–
CCC(C)c1ccc(O)cc1 (configuration not stated),inactive,inactive,inactive and 61.1 µM (active),inactive and 43.3 µM (active),inactive,–,–,–,inactive,inactive,inactive,–,inactive,–,–,–,inactive,–,–,–
C#C[C@]1(O)CC[C@H]2[C@@H]3CCC4=CC(=O)CC[C@]4(C)[C@H]3CC[C@@]21C,inactive,inactive,inactive,inactive,inactive,–,–,–,inactive,inactive,inactive,–,inactive,–,–,–,inactive,inactive,inactive,6.86 µM (active)
NC(=S)Nc1ccccc1,inactive,inactive,inactive,inactive,inactive,–,–,–,inactive,inactive,inactive,inactive,inactive,inactive,inactive,inactive,inactive,inactive,inactive,–
Nn1cnnc1,inactive,inactive,inactive,inactive,inactive,–,–,–,inactive,inactive,inactive,inactive,inactive,inactive,inactive,inactive,inactive,inactive,inactive,–
O=C(NC(=O)c1c(F)cccc1F)Nc1ccc(Cl)cc1,inactive,inactive,inactive,inactive,inactive,–,–,–,inactive,inactive,inactive,inactive,inactive,inactive,inactive and 2.43 µM (active),–,inactive,inactive,inactive,–
ClC1C(Cl)C(Cl)C(Cl)C(Cl)C1Cl (configuration not stated),inactive,inactive and 54.5 µM (active),inactive and 48.6 µM (active) and 24.3 µM (active),inactive and 48.6 µM (active) and 17.2 µM (active),inactive,–,–,–,inactive,inactive,inactive,–,inactive,–,–,–,inactive,inactive and 54.5 µM (active),inactive,–
C#CCOS(=O)OC1CCCCC1Oc1ccc(C(C)(C)C)cc1 (configuration not stated),21.9 µM (active),6.12 µM (active) and 2.73 µM (active),3.86 µM (active) and 2.17 µM (active),4.33 µM (active) and 2.43 µM (active),174 nM (active) and 1.74 µM (active),–,–,–,4.33 µM (active),6.86 µM (active),inactive,–,–,inactive and 2.75 µM [inconclusive] (active),–,9.7 µM (active),27.3 µM (active),15.4 µM (active) and 6.86 µM (active),21.7 µM (active) and 6.86 µM (active),4.33 µM (active)
